SMILES strings stand for the structures. Out of some 29,000 compounds screened, fewer than 10 were called active. Only a sample is shown. A number with no mark means an inactive call. The rule behind the calls is not given here.

The assay is described as follows: activators reversing PD-1 mediated T-cell inhibition, primary screen, luminescence, primary human CD4 T cells, PD-L1 beads (AID 2316).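 Note: 0% = median vehicle wells and 100% = positive control.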 To be noted: CellTiter-Glo 96 h, stronger effect = higher value.
Regarding `CC(=O)NCCc1nc2cc(NC(=O)c3ccccc3)ccc2n1C`, the activation is 2.35%.
With `C[C@@H]1CN([C@@H](C)CO)C(=O)c2cc(NC(=O)CCCN(C)C)ccc2O[C@@H]1CN(C)Cc1ccncc1` the figure was 0.414%.
Turning to `CCOc1ccc(NC(=O)C(C)Sc2nnc(C)n2-c2ccccc2)cc1` (stereo not given), the activation is -0.74%.
With `C[C@@H]1CCCCO[C@@H](CN(C)C(=O)NC2CCCCC2)[C@@H](C)CN([C@H](C)CO)C(=O)c2cc(NC(=O)CCC(F)(F)F)ccc2O1` the figure was -0.155%; with `COc1cc(OC)cc(C(=O)N2CCN=C2c2ccccc2)c1`, 0.604%.
Then `C[C@@H]1CN([C@@H](C)CO)C(=O)c2cc(NC(=O)Cc3ccccc3)ccc2O[C@H]1CN(C)Cc1ccc(Cl)c(Cl)c1`, with -0.482%; and `Cc1ccccc1N=C(N)N=C(N)N`, with -0.656%; and `C[C@@H]1CCCCO[C@H](CN(C)C(=O)C2CCCCC2)[C@@H](C)CN([C@H](C)CO)C(=O)c2cc(NC(=O)C3CCCCC3)ccc2O1`, with -3.28%.
As for `CC(=O)c1cccc(NC(=O)CN(C)S(=O)(=O)c2ccc3ccccc3c2)c1`, the activation is 0.81%.
With `COc1ccccc1-n1c(N)cc(=O)nc1SCC(=O)Nc1ccc(Br)cc1` the figure was 1.16%.
Then `C[C@H](CO)N1C[C@H](C)[C@H](CN(C)S(=O)(=O)c2cccs2)Oc2ccc(NC(=O)Nc3ccccc3)cc2C1=O`, with -1.39%.
With `Cc1ccc(-c2noc(CSc3nnc(-c4cccs4)n3C)n2)cc1` the figure was 0.512%; with `Cc1ccc(C)c(OCC(=O)Nc2ccccc2C#N)c1`, -3.9%; with `COc1ccc(S(=O)(=O)N(C)C[C@@H]2Oc3ccc(NS(=O)(=O)c4ccc(Cl)cc4)cc3C(=O)N([C@H](C)CO)C[C@H]2C)cc1`, -2.88%.
Turning to `O=C(OCC1OC(Oc2ccc(O)cc2COC(=O)C2(O)C(O)CCC(O)C2O)C(O)C(O)C1O)c1ccccc1` (stereo not given), the activation is -1.74%.
Regarding `C[C@@H]1CN([C@@H](C)CO)C(=O)c2cccc(NS(=O)(=O)c3ccc(Cl)cc3)c2O[C@@H]1CN(C)C(=O)Nc1ccccc1`, the activation was -0.568%.
Then `C[C@@H]1CN([C@H](C)CO)C(=O)Cc2cc(NC(=O)Cn3cnnn3)ccc2O[C@H]1CN(C)Cc1ccc(Cl)c(Cl)c1`, with 1.08%.
For `C[C@@H]1CN([C@@H](C)CO)C(=O)c2cccc(NS(=O)(=O)c3ccc(F)cc3)c2O[C@@H]1CN(C)Cc1ccc(C(=O)O)cc1`, the activation is 1.83%.
Then `C[C@H]1CN([C@@H](C)CO)C(=O)c2cc(NS(=O)(=O)c3cccs3)ccc2O[C@@H]1CN(C)C(=O)Nc1cccc2ccccc12`, with -0.392%; and `COc1ccc(NC(=O)Nc2ccc3c(c2)CC(=O)N([C@H](C)CO)C[C@H](C)[C@H](CN(C)Cc2ccncc2)O3)cc1`, with 0.119%; and `CC(=O)Nc1ccc(Nc2c3c4c(cccc4[nH]c2=O)C(=O)c2ccccc2-3)cc1`, with -3.04%.
As to `Cc1noc(C)c1S(=O)(=O)Nc1ccc2c(c1)CC(=O)N([C@@H](C)CO)C[C@H](C)[C@@H](CN(C)S(=O)(=O)c1cn(C)cn1)O2`, the activation was 1.24%.
Then `C[C@H]1CN([C@@H](C)CO)C(=O)c2cccc(NS(=O)(=O)c3ccc(F)cc3)c2O[C@@H]1CN(C)C`, with 0.422%.
Then `Cc1ccc(S(=O)(=O)Nc2ccc3c(c2)C(=O)N([C@H](C)CO)C[C@H](C)[C@H](CN(C)S(C)(=O)=O)O3)cc1`, with 0.318%; and `COc1ccc(NC(=O)Nc2cccc3c2O[C@H](CN(C)C(=O)Nc2ccc(F)cc2)[C@@H](C)CN([C@@H](C)CO)C3=O)cc1`, with 1.83%; and `COc1ccc(NC(=O)N(C)C[C@@H]2OCCCC[C@@H](C)Oc3ccc(NC(=O)NC4CCCCC4)cc3C(=O)N([C@H](C)CO)C[C@@H]2C)cc1`, with 0.764%.
Then `CCOc1ccc(NC(=O)CSc2nccc(C)n2)cc1`, with 1.48%.
As to `Cc1ccc(C)c(NC(=O)CSc2nc(C)nc3sc(C)c(C)c23)c1`, the activation is 0.586%.
With `CC(C)(C)c1ccc(S(=O)(=O)NCC(=O)Nc2ccc(F)cc2)cc1` the figure was -2.51%; with `COC(=O)c1c(NC(=O)COc2ccc(C(C)C)c(C)c2)sc2c1CCC2`, 0.596%.
Then `O=S(=O)(c1ccccc1)c1nc(-c2ccccc2F)oc1NCc1cccnc1`, with -0.501%; and `COc1ccccc1N(CC(=O)Nc1ccc(C(F)(F)F)cc1)S(C)(=O)=O`, with 0.0709%.
With `C[C@@H]1CN([C@H](C)CO)C(=O)c2cccc(NC(=O)c3ccncc3)c2O[C@@H]1CN(C)C` the figure was 0.1%.
Regarding `Cc1ccc(S(=O)(=O)Nc2ccc3c(c2)CC(=O)N([C@H](C)CO)C[C@@H](C)[C@H](CN(C)S(=O)(=O)c2c(C)noc2C)O3)cc1`, the activation was 0.836%.
With `O=C(NCc1ccccn1)C(=O)Nc1cccc(Cl)c1Cl` the figure was 2.26%.
Take `COC1OC(O)C(O)C12CC[C@@]1(O2)[C@H](C)C[C@H]2OC(=O)[C@@]3(C)CCC[C@]1(C)C23` (stereo not given in full): the activation was 0.449%.
With `Cc1ccc(S(=O)(=O)CCC(=O)Nc2ccc(Cl)cc2)cc1` the figure was 0.811%.
Turning to `Cc1ccc(C(=O)O)cc1S(=O)(=O)NCC1CCCO1` (stereo not given), the activation was -0.751%.
Consider `COc1ccc(NC(=O)Nc2ccc3c(c2)CC(=O)N([C@@H](C)CO)C[C@H](C)[C@H](CN(C)C(=O)Nc2ccc4c(c2)OCO4)O3)cc1`, for which the activation was 0.0102%.
Then `COc1ccc2nc3c(nc2c1)C(=O)c1ccccc1C3=O`, with 0.69%; and `C[C@H](CO)N1C[C@H](C)[C@@H](CN(C)Cc2ccccc2)Oc2c(NC(=O)CCCCCC(=O)Nc3ccccc3N)cccc2C1=O`, with -2.46%.
Regarding `Cc1ccc(S(=O)(=O)N(C)C[C@H]2Oc3ccc(NC(=O)Cc4cn(C)c5ccccc45)cc3CC(=O)N([C@@H](C)CO)C[C@H]2C)cc1`, the activation is -0.47%.
With `C/C=C(/C)C(=O)O[C@H]1CC(C)(C)C[C@H]2C3=CCC4[C@@]5(C)CC[C@H](O[C@@H]6O[C@H](C(=O)O)[C@@H](O[C@@H]7O[C@H](CO)[C@H](O)[C@H](O)[C@H]7O[C@@H]7O[C@H](CO)[C@@H](O)[C@H](O)[C@H]7O)[C@H](O)[C@H]6O[C@@H]6O[C@@H](C)[C@H](O)[C@@H](O)[C@H]6O)C(C)(C)C5CC[C@@]4(C)[C@]3(C)[C@@H](OC(C)=O)[C@@H](O)[C@@]12COC(C)=O` (stereo not given in full) the figure was -14.9%; with `C[C@@H]1CCCCO[C@H](CN(C)Cc2ccncc2)[C@@H](C)CN([C@H](C)CO)C(=O)c2cc(NC(=O)CCCN(C)C)ccc2O1`, 0.961%.
With `Cc1cc(C)c(C(=O)CSc2nc(C)cc(=O)[nH]2)c(C)c1` the figure was 1.17%; with `CS(=O)(=O)N(CC(=O)N1CCOCC1)c1ccc2c3c(cccc13)CC2`, 0.857%.
Take `COc1cc(C2OC(c3cc(OC)c(OC)c(OC)c3)C(C)C2C)cc(OC)c1OC` (stereo not given): the activation is 0.69%.
Then `Cc1noc(C)c1NC(=O)N(C)C[C@H]1Oc2ccc(NS(=O)(=O)c3ccc(F)cc3)cc2C(=O)N([C@@H](C)CO)C[C@H]1C`, with 2.2%.
On to `COc1ccc(NC(=O)N(C)C[C@H]2Oc3c(NC(=O)Nc4cccc5ccccc45)cccc3C(=O)N([C@@H](C)CO)C[C@H]2C)cc1`, for which the activation is 0.624%.
With `CC(=O)Oc1ccc2occ(C(=O)c3cc4ccccc4o3)c2c1` the figure was -0.284%; with `CS(=O)(=O)N(CC(=O)Nc1cc(C(F)(F)F)ccc1Cl)c1ccc(Br)cc1`, -0.295%.
Then `C[C@H]1CN([C@@H](C)CO)C(=O)c2cccc(NC(=O)C3CCOCC3)c2O[C@@H]1CN(C)C`, with 0.0381%; and `C[C@@H]1CN([C@@H](C)CO)C(=O)Cc2cc(NC(=O)CCCCCC(=O)Nc3ccccc3N)ccc2O[C@@H]1CN(C)C(=O)NC1CCCCC1`, with 0.434%; and `C[C@@H]1CN([C@H](C)CO)C(=O)c2cc(NC(=O)Nc3ccc4c(c3)OCO4)ccc2O[C@H]1CN(C)C(=O)Nc1ccccc1`, with 0.77%.
For the molecule `Cn1nc(C(=O)O)c2ccccc2c1=O`, the activation was -0.137%.
With `COc1ccc(S(=O)(=O)N(C)CC(=O)Nc2cccc(C(F)(F)F)c2)cc1OC` the figure was -1.43%.
Then `CCCCCC(O)c1cccc(OCc2ccc3ccccc3n2)c1` (stereo not given), with 5.54%.
On to `C[C@H]1CN([C@@H](C)CO)C(=O)c2cccc(NC(=O)c3ccncc3)c2O[C@H]1CN(C)C`, for which the activation is 2.81%.
With `O=C(O)C1CC=CCC1C(=O)Nc1ccc(C(=O)N2CCCCC2)c(Cl)c1` (stereo not given) the figure was 2.23%; with `Cc1ccc(S(=O)(=O)N(C)C[C@@H]2Oc3c(NC(=O)C4CCCCC4)cccc3C(=O)N([C@H](C)CO)C[C@H]2C)cc1`, 1.48%; with `Cc1ccc(S(=O)(=O)Nc2ccc3c(c2)C(=O)N([C@H](C)CO)C[C@H](C)[C@@H](CN(C)S(=O)(=O)c2cccs2)O3)cc1`, -1.04%.
Regarding `CC(C)CSc1nnc(CSCc2nc(-c3ccc(Cl)cc3)cs2)n1C`, the activation was 1.7%.
Then `CS(=O)(=O)N(CC(=O)Nc1ccc(F)c(Cl)c1)C1CCCCC1`, with 0.469%; and `CC(C)NC(=O)N(C)C[C@@H]1Oc2ccc(NS(=O)(=O)c3ccccc3)cc2C(=O)N([C@@H](C)CO)C[C@H]1C`, with 1.49%; and `C[C@H]1CN([C@@H](C)CO)C(=O)Cc2cc(NC(=O)CCCCCC(=O)Nc3ccccc3N)ccc2O[C@H]1CN(C)C(=O)Nc1ccc(F)cc1`, with 0.894%.
